Where “and” joins values, the source holds several entries; their conditions need not be identical. Identical values can stand only once. Records with an inconclusive call do not appear. Some compounds were tested as several samples or in several runs, with calls that do not always agree. Calls of active or inactive are those of the source. Unless noted, the call rests on the fitted dose curve; in most records, active means well fitted curve in the direction sought with a large enough effect in the repeat runs; inconclusive means weak or mixed curves; inactive means no such curve, though single readings can be large; an effect the other way counts as inactive or inconclusive.
What was measured:
[1] = qHTS assay to identify aromatase inhibitors - cell viability counter screen (AID 743084);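 further: cells stimulated with testosterone during compound exposure; nearly all actives have a fitted effect of over 55% in size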; further: potency means the concentration at half of the fitted maximal effect
[2] = molecular target: Aryl hydrocarbon receptor (Homo sapiens) (UniProt P35869); assay: qHTS assay to identify small molecule that activate the aryl hydrocarbon receptor (AhR) signaling pathway (AID 743085); further: nearly all actives have a fitted effect of over 15% in size; further: potency means the concentration at half of the fitted maximal effect;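 on activation: HG2L7.5c1 human HepG2 liver cells with stably integrated DRE-driven firefly reporter; series mostly up to about 70 µM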
Sequence of Aryl hydrocarbon receptor (Homo sapiens) (P35869 whole entry, looked up): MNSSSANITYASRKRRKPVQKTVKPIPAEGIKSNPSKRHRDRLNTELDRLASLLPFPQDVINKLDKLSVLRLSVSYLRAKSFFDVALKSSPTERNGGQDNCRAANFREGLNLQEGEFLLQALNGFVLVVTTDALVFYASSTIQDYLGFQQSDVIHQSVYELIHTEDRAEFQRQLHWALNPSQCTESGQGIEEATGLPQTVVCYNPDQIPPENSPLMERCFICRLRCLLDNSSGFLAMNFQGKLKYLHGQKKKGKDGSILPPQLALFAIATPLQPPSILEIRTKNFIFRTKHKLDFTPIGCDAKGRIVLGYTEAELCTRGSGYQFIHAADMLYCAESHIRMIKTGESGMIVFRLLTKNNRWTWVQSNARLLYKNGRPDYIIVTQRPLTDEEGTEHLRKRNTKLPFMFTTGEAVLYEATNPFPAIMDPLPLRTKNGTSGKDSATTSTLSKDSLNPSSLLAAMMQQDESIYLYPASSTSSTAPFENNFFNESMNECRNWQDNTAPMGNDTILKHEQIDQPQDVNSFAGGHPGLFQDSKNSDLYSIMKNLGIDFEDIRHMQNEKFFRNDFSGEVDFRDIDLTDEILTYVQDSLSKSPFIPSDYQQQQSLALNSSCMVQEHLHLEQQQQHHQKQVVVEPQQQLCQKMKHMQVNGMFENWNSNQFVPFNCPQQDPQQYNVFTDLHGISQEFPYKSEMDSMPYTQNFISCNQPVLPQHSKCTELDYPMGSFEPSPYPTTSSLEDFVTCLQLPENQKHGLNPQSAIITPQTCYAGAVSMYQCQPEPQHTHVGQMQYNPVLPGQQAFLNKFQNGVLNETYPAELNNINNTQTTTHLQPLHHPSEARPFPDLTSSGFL
Procedure, shortened: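 Luminescence read-out: ONE-Glo reagent, 30 min at room temperature, in HG2L7.5c1 HepG2 reporter cells treated 24 h at 37C. Viability was measured beforehand by CellTiter-Fluor fluorescence after 30 min at 37C.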

[3] = qHTS assay to identify small molecule that activate the aryl hydrocarbon receptor (AhR) signaling pathway - cell viability counter screen (AID 743086); further: nearly all actives have a fitted effect of over 45% in size; further: potency means the concentration at half of the fitted maximal effect
Procedure, shortened: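 Cytotoxicity counter screen: CellTiter-Fluor signal (30 min, 37 C) in 4000 HepG2 cells/well carrying the DRE-luciferase reporter, following 24 h compound exposure at 37 C.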

[4] = qHTS assay to identify small molecule antagonists of the peroxisome proliferator-activated receptor gamma (PPARg) signaling pathway - cell viability counter screen (AID 743194); details: Potency: co-treated with 50 nM rosiglitazone; further: nearly all actives have a fitted effect of over 55% in size; further: potency means the concentration at half of the fitted maximal effect
Procedure, shortened: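 Viability was measured as CellTiter-Glo luminescence in GeneBLAzer PPARg UAS-bla HEK293H cells. These cells had been exposed 17 h at 37 C to compounds together with rosiglitazone at 50 nM final, with the beta-lactamase readout taken in the same wells.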

[5] = qHTS assay for small molecule agonists of the antioxidant response element (ARE) signaling pathway - cell viability counter screen (AID 743203; calls by dose curve; further: nearly all actives have a fitted effect of over 55% in size; further: potency means the concentration at half of the fitted maximal effect)
Procedure, shortened: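 Compounds in DMSO were pinned onto ARE-bla HepG2 cells plated 5 hrs earlier at 2,000 cells/well. Sixteen hours later at 37C/5% CO2, CellTiter-Glo was added and luminescence measured after 30 min at room temperature.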

[6] = qHTS assay for small molecule activators of the heat shock response signaling pathway - cell viability counter screen (AID 743209); further: nearly all actives have a fitted effect of over 50% in size; further: potency means the concentration at half of the fitted maximal effect
Procedure, shortened: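 Counter screen for cytotoxicity in HeLa HSE-bla reporter cells. Treatment was 5 h at 37 C; viability was detected by luminescent ATP assay (CellTiter-Glo) in the same wells as the beta-lactamase read.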

[7] = molecular target: Peroxisome proliferator-activated receptor gamma (Homo sapiens) (UniProt P37231); assay: qHTS assay to identify small molecule agonists of the peroxisome proliferator-activated receptor gamma (PPARg) signaling pathway (AID 743094; active means well fitted activation curve with a large enough effect in the signal ratio in the repeat runs, not every such curve was filed as active; the % refers to the signal ratio; further: potency means the concentration at half of the fitted maximal effect)
Sequence of Peroxisome proliferator-activated receptor gamma (Homo sapiens) (P37231 whole entry, looked up): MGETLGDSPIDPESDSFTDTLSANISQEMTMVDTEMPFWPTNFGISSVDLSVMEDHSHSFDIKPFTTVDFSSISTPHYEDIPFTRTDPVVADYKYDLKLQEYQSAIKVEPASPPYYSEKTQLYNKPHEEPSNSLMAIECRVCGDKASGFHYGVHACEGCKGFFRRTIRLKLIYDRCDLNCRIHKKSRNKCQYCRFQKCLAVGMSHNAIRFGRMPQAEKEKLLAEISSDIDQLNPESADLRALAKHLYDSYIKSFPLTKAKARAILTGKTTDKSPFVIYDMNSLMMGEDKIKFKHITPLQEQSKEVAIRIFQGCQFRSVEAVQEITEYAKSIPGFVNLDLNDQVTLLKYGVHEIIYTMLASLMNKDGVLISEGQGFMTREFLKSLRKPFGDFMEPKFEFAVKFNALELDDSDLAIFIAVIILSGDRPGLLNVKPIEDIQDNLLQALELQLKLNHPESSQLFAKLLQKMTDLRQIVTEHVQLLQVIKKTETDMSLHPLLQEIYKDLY
Procedure, shortened: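 Following 5 h plating at 37C, PPARg-bla HEK293H cells receive compound or DMSO for 17 h; fluorescence intensity is recorded after LiveBLAzer B/G loading for 1 h at room temperature.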

[8] = qHTS assay for small molecule activators of the heat shock response signaling pathway (AID 743210; active means well fitted activation curve with a large enough effect in the signal ratio in the repeat runs, with a control signal flat, not every such curve was filed as active; the % refers to the signal ratio;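 further: HeLa cells with beta-lactamase reporter driven by heat shock elements; series mostly up to about 63 µM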)
Procedure, shortened: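 HeLa HSE-bla cells, overnight plating; cpd in DMSO 5 h, 37 C; LiveBLAzer B/G FRET substrate 2.5 h RT; fluorescence intensity read.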

[9] = qHTS assay for small molecule agonists of the antioxidant response element (ARE) signaling pathway (AID 743202; active means well fitted activation curve with a large enough effect in the signal ratio in the repeat runs, not every such curve was filed as active; the % refers to the signal ratio; further: potency means the concentration at half of the fitted maximal effect)
Procedure, shortened: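 Quantitative high-throughput format in HepG2 cells bearing an integrated ARE-beta-lactamase reporter. Compound exposure lasted 16 h at 37 C, and fluorescence was read 2 h after adding LiveBLAzer B/G substrate at room temperature.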

[10] = molecular target: Peroxisome proliferator-activated receptor gamma (Homo sapiens) (UniProt P37231); assay: qHTS assay to identify small molecule antagonists of the peroxisome proliferator-activated receptor gamma (PPARg) signaling pathway (AID 743191; calls by dose curve; further: nearly all actives have a fitted effect of over 30% in size; further: potency means the concentration at half of the fitted maximal effect)
Procedure, shortened: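 Beta-lactamase reporter under UAS control in HEK293H PPARg-bla cells; compound treatment 17 h at 37C. Read-out: fluorescence intensity after 1 h room-temperature incubation with LiveBLAzer B/G FRET substrate.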

Measured: Potency

CN1C(=O)C(O)N=C(c2ccccc2)c2cc(Cl)ccc21 (stereo not drawn)
inactive: [1] | [2] | [3] | [4] | [5] | [6]

CCCCN=C=O
inactive: [1] | [2] | [3] | [7] | [5] | [8]

O=NN1CCNCC1
inactive: [1] | [2] | [3] | [4] | [9] | [5]

Clc1cccc(SC2CCNCC2)n1
active: [3] 29.8 µM
not listed: [6] | [7]
inactive: all other assays above

O=C(CCl)c1ccc(Cl)cc1Cl
inactive and 26.6 µM (active): [5]
active: [9] 5.31 µM | [6] 8.41 µM
inactive: [1] | [2] | [3]

COP(=S)(OC)Oc1cc(Cl)c(I)cc1Cl
inactive: [1] | [3] | [4] | [6]
active: [2] 24.3 µM | [10] 27.5 µM

ClP(Cl)(Cl)(Cl)Cl
not listed: [7] | [10]
inactive: all other assays above

O=C(O)CC(Cl)C(=O)O (stereo not drawn)
active: [9] 2.76 µM
not listed: [5] | [7] | [10]
inactive: all other assays above

CCC(COC(=O)c1cc(OC)c(OC)c(OC)c1)(c1ccccc1)N(C)C (stereo not drawn)
not listed: [7] | [9] | [10]
inactive: all other assays above

Clc1cccc2ccccc12
not listed: [7] | [10]
inactive: all other assays above

CCCC(Cn1cncn1)c1ccc(Cl)cc1Cl (stereo not drawn)
inactive: [1] | [2] | [3] | [5] | [8]

C=CC[C@]1(O)CC[C@H]2[C@@H]3CCC4=CC(=O)CCC4=C3C=C[C@@]21C
active: [2] 5.96 µM
inactive: [1] | [3] | [5] | [6] | [8]

O=C1CN=C(c2ccccc2)c2cc(Cl)ccc2N1CC1CC1
active: [9] 32.2 µM
not listed: [7] | [8] | [10]
inactive: all other assays above

C=CCN1CC[C@]23c4c5ccc(O)c4O[C@H]2C(=O)CC[C@@]3(O)[C@H]1C5
not listed: [7] | [10]
inactive: all other assays above

Cl/C=C\Cl
not listed: [7] | [8] | [10]
inactive: all other assays above

CCCCCC[N+](=O)[O-]
inactive: [1] | [2] | [3] | [5] | [6] | [8]

CC(C)(C)C(O)C(Oc1ccc(Cl)cc1)n1cncn1 (stereo not drawn)
active: [2] 18.6 µM
inactive: [1] | [3] | [4] | [6]

COP(=S)(Oc1cc(Cl)c(Br)cc1Cl)c1ccccc1 (stereo not drawn)
inactive: [1] | [3] | [8]
active: [2] 27.3 µM | [5] 48.6 µM

O=S1(=O)OC(c2cc(Br)c(O)c(Br)c2)(c2cc(Br)c(O)c(Br)c2)c2ccccc21
inactive: [2] | [10] | [9] | [8]
active: [1] 25 µM | [3] 28.1 µM

C(=NC1CCCCC1)=NC1CCCCC1
inactive: [1] | [2] | [3] | [6] | [8]
active: [5] 3.08 µM and 3.06 µM

CCCCCCCCCCOC(=O)c1ccccc1C(=O)OCCCCCCCCCC
not listed: [4] | [7] | [10]
inactive: all other assays above

ClCc1ccccc1
not listed: [2] | [8] | [10]
inactive: all other assays above

CN1[C@@H]2CC[C@H]1CC(OC(=O)c1cc(Cl)cc(Cl)c1)C2 (stereo partly drawn)
inactive: [1] | [2] | [7] | [6] | [8]

O=C1C(=O)c2cccc3cccc1c23
inactive: [1] | [3] | [7] | [5]

CCCCNP(N)(N)=S
not listed: [2]
inactive: all other assays above

Oc1ccc(Cl)c(Cl)c1Cl
inactive: [1] | [3] | [7] | [4] | [5] | [8]

O=C(NC(=O)c1c(F)cccc1F)Nc1cc(Cl)c(Oc2ncc(C(F)(F)F)cc2Cl)c(Cl)c1
inactive: [1] | [2] | [3] | [6]

CC1(C)CCC(Cc2ccc(Cl)cc2)C1(O)Cn1cncn1 (stereo not drawn)
inactive: [1] | [2] | [3] | [6] | [8]

N#Cc1cc(I)c(O)c(I)c1
inactive: [1] | [2] | [3] | [8]

COCCOCCO
inactive: [1] | [2] | [3] | [8]

N#C/C(N)=C(/N)C#N
not listed: [2] | [10]
inactive: all other assays above

CCOC(=O)CBr
not listed: [2]
inactive: all other assays above

CCc1ccc(C(=O)NN(C(=O)c2cc(C)cc(C)c2)C(C)(C)C)cc1
inactive: [2] | [7] | [10] | [5] | [8]
active: [1] 6.86 µM | [9] 61.1 µM

CCCCC(O)(Cn1cncn1)c1ccc(Cl)cc1Cl (stereo not drawn)
active: [1] 68.5 µM
inactive: [2] | [7] | [6]

O=[N+]([O-])c1cc(C(F)(F)F)cc([N+](=O)[O-])c1Cl
not listed: [3] | [7] | [9]
inactive: all other assays above

C/C=C/C=O
inactive: [1] | [3] | [7] | [4] | [5] | [8]

O=C=Nc1ccc(Cl)cc1
active: [9] 43.3 µM
not listed: [2] | [8] | [10]
inactive: all other assays above

Cc1ccccc1C(=O)Nc1cccc(OC(C)C)c1
inactive: [1] | [3] | [7] | [5] | [6] | [8]

CNP(=O)(OC)Oc1ccc(C(C)(C)C)cc1Cl (stereo not drawn)
active: [10] 43.6 µM | [9] 54.5 µM
inactive: [1] | [3] | [5] | [6] | [8]

CN(N=O)c1ccc([N+](=O)[O-])cc1
not listed: [2]
inactive: all other assays above

c1cc2ccc3cccc4ccc(c1)c2c34
inactive: [1] | [2] | [6]

O=[N+]([O-])c1ccccc1CCl
active: [7] 0.0988 µM
not listed: [2] | [9]
inactive: all other assays above

CC(C)N(C(=O)COc1nnc(C(F)(F)F)s1)c1ccc(F)cc1
inactive: [1] | [3] | [7] | [4] | [5]

C/C(=C\c1ccccc1)[N+](=O)[O-]
inactive: [2]
active: [1] 21.7 µM | [4] 21.9 µM | [5] 15.4 µM

O=C(Nc1ccccc1)Nc1cnns1
active: [2] 15.3 µM
inactive: [1] | [7] | [10] | [5] | [8]

CCOP(=S)(OCC)SCn1nnc2ccccc2c1=O
active: [1] 54.5 µM | [4] 43.6 µM | [9] 3.06 µM
inactive: [2] | [7] | [6]

IC(I)=C(I)I
active: [1] 15.4 µM | [3] 43.3 µM | [4] 9.77 µM | [5] 6.11 µM

Nc1ccc([N+](=O)[O-])cc1[N+](=O)[O-]
inactive: [1] | [3] | [7] | [5] | [6] | [8]

CC(=O)C(C)(C)C
not listed: [2] | [6] | [10]
inactive: all other assays above

CCBr
inactive: [1] | [3] | [4] | [9] | [5]

O=[Se]=O
inactive: [1] | [2] | [10] | [5] | [8]
active: [9] 8.58 µM

Cc1ccc(N)cc1C
not listed: [2] | [4] | [10]
inactive: all other assays above

O=C(NCc1cccnc1)Nc1ccc([N+](=O)[O-])cc1
not listed: [2] | [4] | [10]
inactive: all other assays above

NNC(=O)c1cccnc1
not listed: [2] | [4]
inactive: all other assays above

OCCCBr
inactive: [1] | [3] | [7] | [8]

CC(c1ccc(O)cc1)(c1ccc(O)cc1)c1ccc(O)cc1
active: [10] 21.9 µM
inactive: [1] | [2] | [7] | [6]

CC(C)O.CC(C)O.OCCN(CCO)CCO.OCCN(CCO)CCO.[Ti]
inactive: [3] | [4] | [5] | [6]

O=C(Nc1ccccc1)Nc1ccnc(Cl)c1
inactive: [6] | [8]

CC1Sc2c(C(=O)O)c(=O)c3cc(F)c(N4CCNCC4)cc3n21 (stereo not drawn)
inactive: [4] | [9] | [5] | [6] | [8]

COC1=CC(=O)O[C@@H](CCc2ccccc2)C1
inactive: [2] | [3] | [4] | [5] | [6] | [8]

ClCc1cccc(Cl)c1
inactive: [5] | [6] | [8]

CCCCCCC#N
inactive: [1] | [3] | [9] | [5] | [8]

COc1nn(CSP(=S)(OC)OC)c(=O)s1
active: [1] 68.6 µM
inactive: [3] | [5]
